Records with an inconclusive call do not appear. Active and inactive are the calls of the source. Unless noted, the call rests on the fitted dose curve; in most records, active means well fitted curve in either direction with a large enough effect (not every such curve was filed as active); inconclusive means small, poorly fitted or top-dose-only effect, or another doubt; inactive means flat fitted curve, though single readings scatter.
Tests used:
[1] = AP1 Signaling Pathway (AID 357); further: on the % scale 0 is the no-effect control and ±100 the full control effect
In short: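 AP-1-bla ME-180 cells with beta-lactamase reporter under AP-1 response element, stimulated with EC50 EGF; compounds titrated, 5 hours at 37 degrees Celsius. CCF4 read at 460/530 nm ratio; positive and negative modulators judged by AC50.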

[2] = molecular target: Cytochrome P450 1A2 (Homo sapiens) (UniProt P05177); assay: p450-cyp1a2 (AID 410; calls by dose curve; further: potency means the concentration at half of the fitted maximal effect;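 on activity change, negative = inhibition: -100% = full effect of reference inhibitor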)
Cytochrome P450 1A2 (Homo sapiens), sequence (P05177 whole entry, looked up): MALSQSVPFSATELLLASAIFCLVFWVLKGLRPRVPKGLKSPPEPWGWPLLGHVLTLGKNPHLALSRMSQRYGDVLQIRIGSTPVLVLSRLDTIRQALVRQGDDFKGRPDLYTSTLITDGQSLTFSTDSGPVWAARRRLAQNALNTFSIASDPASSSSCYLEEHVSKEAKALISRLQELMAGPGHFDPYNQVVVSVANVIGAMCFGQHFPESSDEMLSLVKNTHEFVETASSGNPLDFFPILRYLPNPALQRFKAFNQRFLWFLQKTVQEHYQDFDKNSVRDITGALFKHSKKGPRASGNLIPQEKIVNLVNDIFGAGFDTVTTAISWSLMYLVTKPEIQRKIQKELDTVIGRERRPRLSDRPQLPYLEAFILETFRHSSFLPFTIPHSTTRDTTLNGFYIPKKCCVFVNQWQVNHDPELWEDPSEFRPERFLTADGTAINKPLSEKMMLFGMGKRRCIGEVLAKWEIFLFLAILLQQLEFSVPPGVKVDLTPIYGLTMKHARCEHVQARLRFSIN
In short: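 Inhibition was calculated relative to 57 uM furafylline (full inhibition). The reaction used human CYP1A2 at 20nM with Luciferin-ME at its Km, 100uM, driven by an NADPH-regenerating system for 60 min at room temperature.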

[3] = NFAT Signaling Pathway (AID 444); conditions: Jurkat NFAT-bla M1, carbachol, beta-lactamase ratio, 5 h; at 7.69 µM (top of the series);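 further: carbachol stimulus at about its EC50 of 1 µM final; on the % scale 0 is the no-effect control and ±100 the full control effect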
In short: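 Read-out: CCF4 FRET ratio (460 nm/530 nm) after 1 h RT dye loading, used for %activity and AC50 from titration series. Cells: Jurkat NFAT-β-lactamase/M1 line, treated with compound plus 1 uM carbachol for 5 h, 37 °C.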

[4] = Stat Signaling Pathway (AID 446);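 further: ME-180 cervical cancer cells given 40 pM IL-6 alongside compound; SIE-controlled beta-lactamase reporter measured as 460/530 nm FRET emission ratio; on the % scale 0 is the no-effect control and ±100 the full control effect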
In short: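 ME-180 SIE-bla cells; overnight plating; cpd + IL-6 40 pM, 5 h, 37 C; LiveBLAzer 2.5 h RT; 460/530 nm emission ratio. Normalized to 300 pM IL-6 and 125 nM JAK inhibitor controls.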

[5] = molecular target: Glucocorticoid receptor (Homo sapiens) (UniProt P04150); assay: GR-GFP Redistribution (AID 450;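 active means compounds whose dose series gives a full or clear partial fitted curve of increased nuclear translocation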; further: potency means the concentration at half of the fitted maximal effect); conditions: U2OS GR-GFP nuclear translocation, laser cytometry, 2 h
Glucocorticoid receptor (Homo sapiens), sequence (P04150 whole entry, looked up, the tested form may be a part): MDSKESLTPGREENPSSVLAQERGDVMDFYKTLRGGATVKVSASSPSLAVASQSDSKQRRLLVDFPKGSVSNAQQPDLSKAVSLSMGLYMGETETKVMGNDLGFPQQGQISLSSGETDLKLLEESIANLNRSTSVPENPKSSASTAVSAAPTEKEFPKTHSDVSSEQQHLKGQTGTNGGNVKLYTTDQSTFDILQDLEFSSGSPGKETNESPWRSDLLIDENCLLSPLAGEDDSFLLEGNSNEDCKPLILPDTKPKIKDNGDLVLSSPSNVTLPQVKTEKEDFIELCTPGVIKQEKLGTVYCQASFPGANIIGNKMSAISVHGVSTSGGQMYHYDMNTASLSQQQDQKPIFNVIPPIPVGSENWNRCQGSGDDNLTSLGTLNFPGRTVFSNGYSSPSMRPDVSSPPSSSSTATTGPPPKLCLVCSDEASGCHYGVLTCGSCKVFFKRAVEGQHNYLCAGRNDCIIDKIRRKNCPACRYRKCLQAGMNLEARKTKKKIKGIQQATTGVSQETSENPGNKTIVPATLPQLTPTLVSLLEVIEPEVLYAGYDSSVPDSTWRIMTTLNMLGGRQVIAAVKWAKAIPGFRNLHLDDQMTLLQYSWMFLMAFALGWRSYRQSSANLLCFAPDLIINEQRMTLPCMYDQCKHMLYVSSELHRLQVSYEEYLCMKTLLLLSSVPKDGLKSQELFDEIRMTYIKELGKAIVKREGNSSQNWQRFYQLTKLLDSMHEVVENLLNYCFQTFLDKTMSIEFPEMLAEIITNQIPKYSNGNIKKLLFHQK

[6] = molecular target: Glucocorticoid receptor (Homo sapiens) (UniProt P04150); assay: GR-EFC Redistribution (AID 451; calls by dose curve; further: potency means the concentration at half of the fitted maximal effect); conditions: CHO-K1 GR-EFC translocation, beta-gal luminescence, 2 h
In short: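 Translocation of GR-ED fusion to nuclear EA restores b-gal, read by luminescence after 1 h room-temperature detection. Engineered CHO-K1 biosensor cells, 1,000/well, exposed 2 h at 37 C to titrations up to 46 uM final.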

[7] = molecular target: Mitogen-activated protein kinase 10 (Mus musculus) (UniProt Q61831); assay: JNK3 AlphaScreen Assay (AID 530);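 further: kinase came from lysate of stimulated human HepG2 cells; signal reports phosphorylation of biotinylated GST-cJun 1-79 at Ser73 with 10 µM ATP; on the % scale 0 is the no-effect control and ±100 the full control effect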
In short: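 Room-temperature AlphaScreen kinase assay; pre-activated HepG2 lysate as JNK3 source, biotin-GST-cJun(1-79) substrate, 10 uM ATP, compound 15 min preincubation.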

[8] = molecular target: 3',5'-cyclic-AMP phosphodiesterase 4B (Homo sapiens) (UniProt Q07343); assay: qHTS Assay for Inhibitors of PDE-IV (AID 607; active means well fitted activation curve with a large enough effect in the main read-out, with a control signal flat, not every such curve was filed as active; further: % of control where 0% means no effect)
3',5'-cyclic-AMP phosphodiesterase 4B (Homo sapiens), sequence (Q07343 whole entry, looked up): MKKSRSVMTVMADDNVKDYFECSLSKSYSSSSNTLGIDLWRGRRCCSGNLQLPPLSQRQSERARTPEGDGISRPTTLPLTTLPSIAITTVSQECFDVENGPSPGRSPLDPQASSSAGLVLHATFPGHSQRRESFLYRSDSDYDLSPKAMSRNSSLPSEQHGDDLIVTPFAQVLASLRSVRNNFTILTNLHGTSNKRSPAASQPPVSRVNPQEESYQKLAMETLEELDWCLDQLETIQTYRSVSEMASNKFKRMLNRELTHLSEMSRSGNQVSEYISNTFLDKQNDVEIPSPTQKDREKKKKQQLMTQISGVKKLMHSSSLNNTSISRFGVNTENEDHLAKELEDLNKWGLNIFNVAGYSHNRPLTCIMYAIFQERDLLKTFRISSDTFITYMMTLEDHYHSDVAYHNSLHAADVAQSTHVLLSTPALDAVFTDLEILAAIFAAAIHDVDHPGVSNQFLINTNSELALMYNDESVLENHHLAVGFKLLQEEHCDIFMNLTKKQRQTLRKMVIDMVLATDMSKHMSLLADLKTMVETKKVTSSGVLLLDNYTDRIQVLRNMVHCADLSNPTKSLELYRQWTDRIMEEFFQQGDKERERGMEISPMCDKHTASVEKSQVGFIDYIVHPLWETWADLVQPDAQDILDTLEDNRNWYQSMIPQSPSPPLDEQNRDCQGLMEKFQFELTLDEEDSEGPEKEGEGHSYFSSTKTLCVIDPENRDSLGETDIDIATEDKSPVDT
In short: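 ACTOne HEK293 cells carry a modified cAMP-gated CNG channel and express endogenous PDE4; plated 1000 cells/well, compounds up to 22.9 uM final. Membrane-potential dye fluorescence (ex 535/em 590) was read; parental cells received 10 uM forskolin + 100 uM RO 20-1724.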

[9] = molecular target: Cytochrome P450 3A4 (Homo sapiens) (UniProt P08684); assay: qHTS Assay for Inhibitors and Substrates of Cytochrome P450 3A4 (AID 884; active means well fitted curve in the direction sought with a large enough effect; an effect the other way counts as inactive or inconclusive; further: nearly all actives have a fitted effect of over 50% in size; further: potency means the concentration at half of the fitted maximal effect)
Cytochrome P450 3A4 (Homo sapiens), sequence (P08684 whole entry, looked up): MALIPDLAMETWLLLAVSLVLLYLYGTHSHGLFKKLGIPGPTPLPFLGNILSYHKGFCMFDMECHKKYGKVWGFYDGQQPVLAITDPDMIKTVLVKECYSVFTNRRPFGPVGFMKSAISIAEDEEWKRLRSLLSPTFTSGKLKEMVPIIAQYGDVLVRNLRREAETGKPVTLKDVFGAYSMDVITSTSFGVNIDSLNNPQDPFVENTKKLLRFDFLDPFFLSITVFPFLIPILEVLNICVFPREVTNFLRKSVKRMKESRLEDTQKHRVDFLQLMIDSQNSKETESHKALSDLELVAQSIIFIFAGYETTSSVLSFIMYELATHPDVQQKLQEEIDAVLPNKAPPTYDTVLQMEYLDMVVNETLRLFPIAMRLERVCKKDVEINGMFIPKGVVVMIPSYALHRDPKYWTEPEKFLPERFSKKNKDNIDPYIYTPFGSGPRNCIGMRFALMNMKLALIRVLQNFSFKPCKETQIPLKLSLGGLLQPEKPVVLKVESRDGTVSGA
In short: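 20 nM human CYP3A4 with 25 uM Luciferin-PPXE (at KM) in 200 mM KPO4, preincubated 10 min with compound; NADPH regeneration started a 60 min RT reaction. Luciferin detected by luminescence, normalized to 57 uM ketoconazole as full inhibition.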

[10] = molecular target: Cytochrome P450 3A4 (Homo sapiens) (UniProt P08684); assay: qHTS Assay for Activators of Cytochrome P450 3A4 (AID 885; active means well fitted curve in the direction sought with a large enough effect; an effect the other way counts as inactive or inconclusive; further: nearly all actives have a fitted effect of over 65% in size; further: potency means the concentration at half of the fitted maximal effect)
In short: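 20nM CYP3A4 + 25uM Luciferin-PPXE (=KM), 200mM KPO4; cpd 10 min RT; NADPH regen, 60 min RT; stop w/ detection buffer, 20 min; luminescence. Normalized to 57 uM ketoconazole.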

[11] = Confirmation and Secondary Assay for Modulators of Hemoglobin Beta Chain Splicing at IVS2 654 locus (AID 910; active means well fitted curve in the direction sought with a large enough effect; an effect the other way counts as inactive or inconclusive;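 further: HeLa cells stably carrying EGFP split by mutant beta-globin IVS2-654 intron; per-well total GFP intensity by laser scanning cytometry after 2-day treatment; % of control where 0% means no effect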)
In short: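 Readout: per-well total peak green fluorescence (488 nm ex, 500–520 nm em) from objects 5–250 µm, reflecting correct splicing of an EGFP-654 reporter. Compounds were applied for 2 days at 37 °C to overnight-plated HeLa EGFP-654 cells; controls were DMSO and 500 nM IVS2-654 PNA.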

[12] = Confirmation and Secondary Assay for Modulators of Hemoglobin Beta Chain Splicing at IVS2 705 locus (AID 930; active means well fitted curve in the direction sought with a large enough effect; an effect the other way counts as inactive or inconclusive;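 further: HeLa cells stably expressing the EGFP-705 splicing reporter; GFP fluorescence per well restored by corrected splicing of the IVS2-705 intron in EGFP; % of control where 0% means no effect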)
In short: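 HeLa EGFP-705 reporter; 500 cells/well, o/n 37C 5% CO2; cpd 2 d; 488 ex/500-520 em laser scan; total peak GFP intensity/well. Ref: 500 nM […] antisense PNA.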

[13] = qHTS Assay for Lipid Storage Modulators (AID 1519; calls by dose curve); conditions: Drosophila S3 cells, BODIPY lipid droplet/cell ratio, laser cytometry, cells loaded with oleic acid; for activity change, negative = inhibition: at 57.5 µM (top of the series)
In short: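 Cells seeded at 5,000 per well were treated with compounds over a concentration series and loaded with oleic acid (400 uM, as added). Lipid droplet fluorescence (488 nm excitation, 500-530 nm channel) was read by laser-scanning cytometry and normalized to 20 uM Triacsin C.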

[14] = molecular target: Ubiquitin carboxyl-terminal hydrolase 1 (Homo sapiens) (UniProt O94782); assay: Inhibitors of USP1/UAF1: Pilot qHTS (AID 504865; active means well fitted curve in the direction sought with a large enough effect; an effect the other way counts as inactive or inconclusive;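 further: rhodamine fluorescence freed from ubiquitin-rhodamine substrate followed over time; top concentration of the series differs between compounds; on the % scale 0 is the no-effect control and ±100 the full control effect; nearly all actives have a fitted effect of over 35% in size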)
Ubiquitin carboxyl-terminal hydrolase 1 (Homo sapiens), sequence (O94782 whole entry, looked up): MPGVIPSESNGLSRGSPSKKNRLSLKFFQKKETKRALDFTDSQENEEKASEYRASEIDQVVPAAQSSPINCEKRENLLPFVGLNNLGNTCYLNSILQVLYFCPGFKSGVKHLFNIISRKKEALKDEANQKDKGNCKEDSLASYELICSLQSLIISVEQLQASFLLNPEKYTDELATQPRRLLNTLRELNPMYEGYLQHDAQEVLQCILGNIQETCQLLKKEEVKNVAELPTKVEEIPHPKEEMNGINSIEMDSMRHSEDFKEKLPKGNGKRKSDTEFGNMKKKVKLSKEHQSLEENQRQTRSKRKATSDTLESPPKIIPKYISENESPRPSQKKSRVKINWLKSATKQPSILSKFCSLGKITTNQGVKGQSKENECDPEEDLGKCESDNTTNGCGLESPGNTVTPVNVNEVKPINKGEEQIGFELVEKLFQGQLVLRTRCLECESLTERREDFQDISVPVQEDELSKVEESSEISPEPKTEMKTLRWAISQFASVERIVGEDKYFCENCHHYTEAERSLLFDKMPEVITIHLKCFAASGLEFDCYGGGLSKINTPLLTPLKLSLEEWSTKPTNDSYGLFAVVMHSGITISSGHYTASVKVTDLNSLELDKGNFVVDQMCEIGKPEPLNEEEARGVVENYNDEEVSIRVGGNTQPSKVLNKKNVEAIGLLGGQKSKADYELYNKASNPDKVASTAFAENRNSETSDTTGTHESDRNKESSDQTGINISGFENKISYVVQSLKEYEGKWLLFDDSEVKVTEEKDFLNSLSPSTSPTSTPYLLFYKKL
In short: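 In 50mM HEPES pH 7.8 containing 0.5mM EDTA, 1mM TCEP, 0.1 mg/ml BSA and 0.01% Tween-20, 1nM USP1/UAF1 is exposed to compound for 15 min, then Ub-Rho (150nM final) is added and fluorescence is read over time.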

[15] = Primary qHTS for small molecule stabilizers of the endoplasmic reticulum resident proteome: Secreted ER Calcium Modulated Protein (SERCaMP) assay (AID 1508630; active means well fitted curve in the direction sought with a large enough effect; an effect the other way counts as inactive or inconclusive; further: on the % scale 0 is the no-effect control and ±100 the full control effect)
In short: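 GLuc-SERCaMP-expressing SH-SY5Y cells, pretreated 16 h with compound, are challenged with thapsigargin to empty ER calcium stores; after 4 h, coelenterazine is added directly to the medium and luminescence is imaged.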

[16] = molecular target: Lysosomal acid glucosylceramidase (Homo sapiens) (UniProt P04062); assay: Glucocerebrosidase-p2 (AID 348; in the data active means potency below about 10 µM; further: potency means the concentration at half of the fitted maximal effect); conditions: purified GBA, blue fluorogenic substrate, 40 min
Lysosomal acid glucosylceramidase (Homo sapiens), sequence (P04062 whole entry, looked up): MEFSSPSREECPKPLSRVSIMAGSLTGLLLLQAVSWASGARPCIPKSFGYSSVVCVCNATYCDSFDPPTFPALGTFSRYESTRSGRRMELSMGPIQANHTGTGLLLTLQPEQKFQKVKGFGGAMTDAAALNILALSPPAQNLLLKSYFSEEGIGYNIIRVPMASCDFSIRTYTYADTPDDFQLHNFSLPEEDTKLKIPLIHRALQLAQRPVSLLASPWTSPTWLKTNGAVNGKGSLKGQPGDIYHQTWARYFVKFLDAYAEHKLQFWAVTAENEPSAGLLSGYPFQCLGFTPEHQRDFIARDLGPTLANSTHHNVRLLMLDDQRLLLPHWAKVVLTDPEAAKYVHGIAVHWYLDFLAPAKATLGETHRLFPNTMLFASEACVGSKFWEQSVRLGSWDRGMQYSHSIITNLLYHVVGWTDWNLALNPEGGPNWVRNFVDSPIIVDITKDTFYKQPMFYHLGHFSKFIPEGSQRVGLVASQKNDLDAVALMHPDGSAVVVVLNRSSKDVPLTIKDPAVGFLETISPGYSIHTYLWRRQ
In short: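 Compounds titrated from 0.6 nM upwards against 0.2 nM enzyme in pH 5.9 citric acid/KH2PO4, taurocholate, tween-20; blue fluorogenic substrate 80 uM, 40 min room temperature, stopped and read Ex 365/Em 440 for AC50.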

[17] = molecular target: Voltage-gated inwardly rectifying potassium channel KCNH2 (Homo sapiens) (UniProt Q12809); assay: qHTS Assay for Small Molecule Inhibitors of the Human hERG Channel Activity (AID 588834; active means well fitted curve in the direction sought with a large enough effect; an effect the other way counts as inactive or inconclusive;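 further: potency means the concentration at half of the fitted maximal effect; lower thallium flux fluorescence means stronger hERG block; nearly all actives have a fitted effect of over 50% in size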)
Voltage-gated inwardly rectifying potassium channel KCNH2 (Homo sapiens), sequence (Q12809 whole entry, looked up): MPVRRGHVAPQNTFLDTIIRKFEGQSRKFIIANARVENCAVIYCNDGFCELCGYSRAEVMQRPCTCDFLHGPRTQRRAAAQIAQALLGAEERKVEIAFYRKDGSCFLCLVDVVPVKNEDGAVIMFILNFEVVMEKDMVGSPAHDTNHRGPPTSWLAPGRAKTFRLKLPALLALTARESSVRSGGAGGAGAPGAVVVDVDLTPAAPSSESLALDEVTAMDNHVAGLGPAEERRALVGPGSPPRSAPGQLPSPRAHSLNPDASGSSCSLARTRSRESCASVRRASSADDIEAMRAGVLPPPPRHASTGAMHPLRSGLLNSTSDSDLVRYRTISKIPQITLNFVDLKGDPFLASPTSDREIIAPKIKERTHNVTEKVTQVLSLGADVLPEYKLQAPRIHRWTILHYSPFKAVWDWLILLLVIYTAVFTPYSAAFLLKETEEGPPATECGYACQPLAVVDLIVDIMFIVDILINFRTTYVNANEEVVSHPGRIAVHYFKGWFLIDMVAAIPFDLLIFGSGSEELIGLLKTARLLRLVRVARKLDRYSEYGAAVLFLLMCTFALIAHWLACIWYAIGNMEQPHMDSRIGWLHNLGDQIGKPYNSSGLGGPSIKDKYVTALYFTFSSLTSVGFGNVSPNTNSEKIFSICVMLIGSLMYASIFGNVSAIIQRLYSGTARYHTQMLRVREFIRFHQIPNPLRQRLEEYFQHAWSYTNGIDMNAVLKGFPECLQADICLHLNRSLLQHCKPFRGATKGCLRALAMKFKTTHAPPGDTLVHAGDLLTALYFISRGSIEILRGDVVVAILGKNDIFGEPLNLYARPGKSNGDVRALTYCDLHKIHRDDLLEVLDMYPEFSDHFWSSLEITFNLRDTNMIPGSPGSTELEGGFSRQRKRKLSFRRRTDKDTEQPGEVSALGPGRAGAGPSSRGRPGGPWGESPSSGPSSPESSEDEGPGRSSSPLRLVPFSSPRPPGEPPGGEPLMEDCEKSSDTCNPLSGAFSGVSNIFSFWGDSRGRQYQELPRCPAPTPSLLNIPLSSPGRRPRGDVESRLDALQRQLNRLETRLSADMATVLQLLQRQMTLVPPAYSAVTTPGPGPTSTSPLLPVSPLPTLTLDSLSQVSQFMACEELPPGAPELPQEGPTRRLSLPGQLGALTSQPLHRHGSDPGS
In short: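 hERG-BacMam U2OS, 2000 cells/well; 0.7X FluxOR loading 1 hr RT dark; cpd ~10 min 37 °C; stim buffer; FDSS fluorescence 2 min @ 1 s; AC50 Hill fit.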

[18] = tested on: HIV-1 nucleocapsid protein NCp7 (binding to TG oligonucleotide); assay: HIV Nucleocapsid (AID 346; call rule not given here;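 further: potency means the concentration at half of the fitted maximal effect; potency is for inhibitors that block NC binding and lower polarization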); conditions: HIV-1 NC / fluorescein-TGTGTGTG probe, fluorescence polarization
In short: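 Reagents dispensed (10 nM TG4xF, 100 nM HIV-1 NC), plates spun, compounds pin-transferred, then incubated 1 hr at room temperature before FP imaging. Buffer: Hepes pH 7.5, 250mM NaCl, 1uM ZnCl2, 100 uM TCEP, 5 mM 2-mercaptoethanol.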

[19] = measured here: cell count channel max response
[20] = measured here: lipid channel max response

Cc1ccccc1-c1cncnc1NCCc1cnc[nH]1
active: Potency [2] 5.01 µM | Potency [9] 0.631 µM
9.82%: max response [13, 19]
inactive: outcome [1] | activity change, negative = inhibition [3] -8.8% | outcome [4] | Potency [5] > 46 µM | Potency [6] > 46 µM | outcome [7] | Potency [8] | Potency [10] | Potency [11] | Potency [12] | activity change, negative = inhibition [13] 6.91% | Potency [14] | outcome [15]
17.7%: max response [13, 20]

O=C(Oc1ccccc1)N1CCC[C@@]2(CCN(Cc3cc(C(F)(F)F)cc(C(F)(F)F)c3)C2)C1
inactive: Potency [16] > 11.4 µM | outcome [4] | Potency [6] > 46 µM | outcome [7] | Potency [8] | outcome [15]

COc1c2c(cc3c1OCO3)CC[N+](C)=C2
18.3%: max response [13, 20]
8.04%: max response [13, 19]
inactive: Potency [9] | Potency [11] | Potency [12] | activity change, negative = inhibition [13] 10.8% | outcome [15]

CCCN1CCc2cc(O)cc3c2C1Cc1ccc(O)c(O)c1-3 (stereo unspecified)
active: Potency [17] 7.08 µM
inactive: outcome [15]

c1ccc(N2CC3(CCNCC3)C2)nc1
12.4%: max response [13, 19]
14.7%: max response [13, 20]
inactive: outcome [1] | outcome [4] | Potency [6] > 46 µM | outcome [7] | Potency [8] | activity change, negative = inhibition [13] -0.659% | outcome [15]

O=C(Oc1ccccc1)N1CCC2(CCN(Cc3nccs3)CC2)CC1
active: Potency [10] 25.1 µM
inactive: Potency [18] > 20 µM | outcome [1] | Potency [2] | outcome [4] | Potency [6] > 46 µM | outcome [7] | Potency [8] | Potency [9] | outcome [15]

CC(C)CN1CC2(CCN(C(=O)Oc3ccccc3)CC2)C1
1.27%: max response [13, 20]
inactive: Potency [16] > 11.4 µM | outcome [1] | Potency [2] | activity change, negative = inhibition [3] -14.8% | outcome [4] | Potency [6] > 46 µM | outcome [7] | activity change, negative = inhibition [13] 2.95% | outcome [15]
-4.14%: max response [13, 19]

c1cnc(N2CC3(CCNCC3)C2)nc1
11.6%: max response [13, 19]
15.7%: max response [13, 20]
inactive: Potency [16] > 11.4 µM | outcome [1] | activity change, negative = inhibition [3] -1.58% | outcome [4] | Potency [6] > 46 µM | Potency [8] | activity change, negative = inhibition [13] 1.55% | outcome [15]

c1ccc(CN2CCC3(CCNCC3)CC2)cc1
22.2%: max response [13, 19]
27.4%: max response [13, 20]
inactive: outcome [1] | Potency [2] | outcome [4] | Potency [6] > 46 µM | outcome [7] | activity change, negative = inhibition [13] 1.99% | outcome [15]

Source: PubChem BioAssay (NCATS)
